Test results published in PubChem BioAssay (NCI).
About 83,000 compounds went through this panel and 20% of them were active in at least one assay; those are over-represented in the sample as a whole.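 Interpretation: 100, growth as untreated; towards 0, rising growth inhibition; 0, no net growth; 0 to -100, cell death. Compounds scoring below 10 were considered active.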 A number with no mark means an inactive call. Active and inactive are the calls of the source.

How the values were obtained:
Test in all cases: NCI-60 one-dose screen, 48 h (100 = growth as untreated, 0 = no growth, -100 = all killed)
Conditions in all cases: 10 µM unless noted
HCT-15 colon = test system: HCT-15 colon
HT29 colon = test system: HT29 colon
SNB-75 CNS = test system: SNB-75 CNS
SNB-19 CNS = test system: SNB-19 CNS
U251 CNS = test system: U251 CNS
PC-3 prostate = test system: PC-3 prostate
SK-MEL-5 melanoma = test system: SK-MEL-5 melanoma
UACC-62 melanoma = test system: UACC-62 melanoma
LOX IMVI melanoma = test system: LOX IMVI melanoma
SK-MEL-28 melanoma = test system: SK-MEL-28 melanoma

Work on `O=C1CC23OC4ON=C(Br)C4C2C(O)c2ccccc2N13` (stereo not given) yielded a growth (HCT-15 colon) of 99%, a growth (HT29 colon) of 90.5% and a growth (SNB-75 CNS) of 79.9%. It also gave a growth (SNB-19 CNS) of 105%, a growth (U251 CNS) of 110% and a growth (PC-3 prostate) of 94.4%. It also gave a growth (SK-MEL-5 melanoma) of 111%, a growth (UACC-62 melanoma) of 94.3% and a growth (LOX IMVI melanoma) of 88.8%. For the same molecule, the growth (SK-MEL-28 melanoma) was 114%.
`S=C(Nc1ccccc1)c1ccccn1` was tested, and the growth (HCT-15 colon) was 96.8%, the growth (HT29 colon) was 86.4% and the growth (SNB-75 CNS) was 97.3%. The growth (SNB-19 CNS) was 97.5%, the growth (U251 CNS) was 95.2% and the growth (PC-3 prostate) was 92.2%. The growth (SK-MEL-5 melanoma) was 102%, the growth (UACC-62 melanoma) was 90.3% and the growth (LOX IMVI melanoma) was 85.9%. It also gave a growth (SK-MEL-28 melanoma) of 104%.
`N#Cc1nc(-c2ccccc2)oc1S(=O)(=O)NCC(c1ccc(Cl)cc1)N1CCCCC1` (stereo not given) showed a growth (HCT-15 colon) of 35.3%, a growth (HT29 colon) of 25.1% and a growth (SNB-75 CNS) of 94%. The growth (SNB-19 CNS) was 88.1%, the growth (U251 CNS) was 74.1% and the growth (PC-3 prostate) was 78.9%. The growth (SK-MEL-5 melanoma) was 73.8%, the growth (UACC-62 melanoma) was 80.2% and the growth (LOX IMVI melanoma) was 21.9%. The growth (SK-MEL-28 melanoma) was 96.3%.
`Cc1c(Cl)cccc1NC(=O)c1sc2nc3c(cc2c1N)CCCCC3` was tested, and the growth (HCT-15 colon) was 30.1%, the growth (HT29 colon) was 9.15% (active) and the growth (SNB-75 CNS) was 9.95% (active). For the same molecule, the growth (SNB-19 CNS) was 34.2%, the growth (U251 CNS) was 24.2% and the growth (PC-3 prostate) was 37.9%. The growth (SK-MEL-5 melanoma) was 45.8%, the growth (UACC-62 melanoma) was 39.6% and the growth (LOX IMVI melanoma) was 41.8%. For the same molecule, the growth (SK-MEL-28 melanoma) was 72.6%.
`COc1ccc2c(c1)Oc1nc(N)c(C#N)c(N)c1C2Sc1ccc(O)cc1` (stereo not given) showed a growth (HCT-15 colon) of 65.7%, a growth (HT29 colon) of 102% and a growth (SNB-75 CNS) of 89.7%. It also gave a growth (SNB-19 CNS) of 106%, a growth (U251 CNS) of 86.5% and a growth (PC-3 prostate) of 95.9%. It also gave a growth (SK-MEL-5 melanoma) of 90.3%, a growth (UACC-62 melanoma) of 101% and a growth (LOX IMVI melanoma) of 87.4%. The growth (SK-MEL-28 melanoma) was 105%.
`C#Cc1ccccc1NC(=O)c1sc2nc3c(cc2c1N)CCCCCC3` was tested, and the growth (HCT-15 colon) was 70.2%, the growth (HT29 colon) was 36.3% and the growth (SNB-75 CNS) was 39.2%. It also gave a growth (SNB-19 CNS) of 76.5%, a growth (U251 CNS) of 23.4% and a growth (PC-3 prostate) of 77.4%. For the same molecule, the growth (SK-MEL-5 melanoma) was 89.6%, the growth (UACC-62 melanoma) was 91.8% and the growth (LOX IMVI melanoma) was 22.8%. It also gave a growth (SK-MEL-28 melanoma) of 91.1%.
`O=S(=O)(O)c1ccc(N=NSc2ccc3ccccc3c2)cc1` showed a growth (HCT-15 colon) of 104%, a growth (HT29 colon) of 93.8% and a growth (SNB-75 CNS) of 113%. For the same molecule, the growth (SNB-19 CNS) was 105%, the growth (U251 CNS) was 96.9% and the growth (PC-3 prostate) was 81.3%. The growth (SK-MEL-5 melanoma) was 100%, the growth (UACC-62 melanoma) was 102% and the growth (LOX IMVI melanoma) was 86.8%. For the same molecule, the growth (SK-MEL-28 melanoma) was 106%.
With `CCOc1ccccc1C(=O)/C=C/c1cc2ccccc2[nH]c1=O` the growth (HCT-15 colon) was -58.9% (active), the growth (HT29 colon) was -44.6% (active) and the growth (SNB-75 CNS) was 21%. For the same molecule, the growth (SNB-19 CNS) was -72.9% (active), the growth (U251 CNS) was -92.2% (active) and the growth (PC-3 prostate) was 14.9%. For the same molecule, the growth (SK-MEL-5 melanoma) was -78.3% (active), the growth (UACC-62 melanoma) was -65.3% (active) and the growth (LOX IMVI melanoma) was -81.8% (active). For the same molecule, the growth (SK-MEL-28 melanoma) was -3.66% (active).
`O=C(Nc1ccc(S(=O)(=O)NC2CCCCCC2)cc1)C(c1ccccc1)S(=O)(=O)c1ccc(F)cc1` (stereo not given) was tested, and the growth (HCT-15 colon) was 2.74% (active), the growth (HT29 colon) was -14.1% (active) and the growth (SNB-75 CNS) was 3.64% (active). For the same molecule, the growth (SNB-19 CNS) was 26.2%, the growth (U251 CNS) was 12.6% and the growth (PC-3 prostate) was 7.69% (active). For the same molecule, the growth (SK-MEL-5 melanoma) was -36.4% (active), the growth (UACC-62 melanoma) was -9.75% (active) and the growth (LOX IMVI melanoma) was 5.06% (active). For the same molecule, the growth (SK-MEL-28 melanoma) was 1.46% (active).
In the case of `Cc1cc2ccccc2c[n+]1CC(=O)c1ccc(-c2ccccc2)cc1`, the growth (HCT-15 colon) is reported as 84%, the growth (HT29 colon) is reported as 24.8% and the growth (SNB-75 CNS) is reported as 61.4%. For the same molecule, the growth (SNB-19 CNS) was 58.8%, the growth (U251 CNS) was 42.7% and the growth (PC-3 prostate) was 29.7%. The growth (SK-MEL-5 melanoma) was 21.6%, the growth (UACC-62 melanoma) was 71.2% and the growth (LOX IMVI melanoma) was 54%. It also gave a growth (SK-MEL-28 melanoma) of 84%.
For `COCCOCCOCc1n(Cc2ccc3ccccc3n2)c2ccccc2[n+]1Cc1ccc2ccccc2n1`, the growth (HCT-15 colon) was 109%, the growth (HT29 colon) was 15.3% and the growth (SNB-75 CNS) was 4.56% (active). The growth (SNB-19 CNS) was 22.4%, the growth (U251 CNS) was 10.8% and the growth (PC-3 prostate) was 13.7%. For the same molecule, the growth (SK-MEL-5 melanoma) was -14.6% (active), the growth (UACC-62 melanoma) was 14.5% and the growth (LOX IMVI melanoma) was 28.6%. It also gave a growth (SK-MEL-28 melanoma) of 41.8%.
With `O=C(/C(=C/c1ccc([N+](=O)[O-])cc1)SCc1ccc(Cl)cc1)c1ccc(F)cc1` the growth (HCT-15 colon) was -16.5% (active), the growth (HT29 colon) was -2.26% (active) and the growth (SNB-75 CNS) was 82.3%. The growth (SNB-19 CNS) was 35.6%, the growth (U251 CNS) was -9.2% (active) and the growth (PC-3 prostate) was 41.4%. The growth (SK-MEL-5 melanoma) was 69.9%, the growth (UACC-62 melanoma) was 33.8% and the growth (LOX IMVI melanoma) was -18.3% (active). It also gave a growth (SK-MEL-28 melanoma) of 95.8%.
